According to PubChem BioAssay (NCI):
The panel holds about 83,000 compounds, 20% with a hit somewhere; the sample as a whole holds those more often.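 Cell lines were cultured in 96-well plates, exposed to a single compound concentration, and assessed for percent growth 48 hours later.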 A number with no mark means an inactive call. Active and inactive are the calls of the source. The calls were made as follows: active = growth percent below 10; inactive = the rest.

Key:
Assay in all cases: NCI-60 one-dose screen, 48 h (100 = growth as untreated, 0 = no growth, -100 = all killed)
Conditions in all cases: 10 µM unless noted
SK-MEL-2 melanoma = test system: SK-MEL-2 melanoma
EKVX NSCLC = test system: EKVX NSCLC
SN12C renal = test system: SN12C renal
UO-31 renal = test system: UO-31 renal
TK-10 renal = test system: TK-10 renal
ACHN renal = test system: ACHN renal
CAKI-1 renal = test system: CAKI-1 renal
A498 renal = test system: A498 renal
CCRF-CEM leukemia = test system: CCRF-CEM leukemia
MOLT-4 leukemia = test system: MOLT-4 leukemia
SR leukemia = test system: SR leukemia
RPMI-8226 leukemia = test system: RPMI-8226 leukemia
OVCAR-8 ovarian = test system: OVCAR-8 ovarian
OVCAR-5 ovarian = test system: OVCAR-5 ovarian
OVCAR-4 ovarian = test system: OVCAR-4 ovarian
SK-OV-3 ovarian = test system: SK-OV-3 ovarian
IGROV1 ovarian = test system: IGROV1 ovarian
OVCAR-3 ovarian = test system: OVCAR-3 ovarian
HS 578T breast = test system: HS 578T breast
NCI/ADR-RES ovarian = test system: NCI/ADR-RES ovarian

SMILES | growth (SK-MEL-2 melanoma) | growth (EKVX NSCLC) | growth (SN12C renal) | growth (UO-31 renal) | growth (TK-10 renal) | growth (ACHN renal) | growth (CAKI-1 renal) | growth (A498 renal) | growth (CCRF-CEM leukemia) | growth (MOLT-4 leukemia) | growth (SR leukemia) | growth (RPMI-8226 leukemia) | growth (OVCAR-8 ovarian) | growth (OVCAR-5 ovarian) | growth (OVCAR-4 ovarian) | growth (SK-OV-3 ovarian) | growth (IGROV1 ovarian) | growth (OVCAR-3 ovarian) | growth (HS 578T breast) | growth (NCI/ADR-RES ovarian)
NC(N)=Nc1ccc(Oc2cccc(Nc3cccc(C(F)(F)F)c3)c2)cn1 | 64.8% | 2.37% (active) | -13.7% (active) | 42.8% | 70% | 37.8% | 27.2% | 18.1% | -9.05% (active) | 0.007% (active) | -46.9% (active) | -41.5% (active) | 45.4% | 50.4% | 24.7% | 67.8% | 13.8% | -66.6% (active) | 52.8% | 46.6%
N#Cc1c(-c2cccs2)cc(-c2cnccn2)nc1SCC(=O)c1ccc(F)cc1 | 102% | 58.9% | 80.3% | 54.7% | 89.3% | 92.2% | 59.7% | 8.83% (active) | 94.5% | 92.7% | 81.3% | 97.7% | 99.5% | 88% | 76% | 104% | 78.1% | 118% | 94.2% | 96.4%
NC(N)=Nc1ccc(Nc2cccc(Oc3ccc(Cl)c(C(F)(F)F)c3)c2)cn1 | 74.9% | 30.5% | -71.8% (active) | 56.4% | 81.7% | 55.7% | 42.9% | 62.8% | -9.86% (active) | 0.616% (active) | -49.9% (active) | -40.8% (active) | 27.4% | 58.1% | 39.8% | 56.3% | 22.6% | -55% (active) | 45.4% | 80.5%
O=C1CCCc2nc(Nc3ccc(S(=O)(=O)Nc4ccc([N+](=O)[O-])cc4)cc3)ncc21 | 111% | 100% | 96.2% | 87.1% | 105% | 104% | 89.9% | 94.7% | 99.8% | 101% | 105% | 100% | 106% | 111% | 107% | 109% | 98% | 98.9% | 98.4% | 105%
COc1ccc2c(c1)c(-c1cc(N)n3nc(-c4cn(C)c5ccc(OC)cc45)cc3n1)cn2C | 133% | 107% | 92.4% | 93.3% | 121% | 103% | 96.7% | 88.8% | -8.54% (active) | 56.1% | -12.2% (active) | -0.83% (active) | 97.9% | 117% | 109% | 134% | 105% | 117% | 110% | 120%
COc1ccc(NCc2cn(-c3ccc(C(=O)O)cc3)nc2-c2cc(C(F)(F)F)cc(C(F)(F)F)c2)cc1 | 101% | 90.3% | 95.4% | 93.1% | 110% | 102% | 81.5% | 72.1% | 95.9% | 86.4% | 112% | 67.2% | 109% | 104% | 100% | 99.6% | 108% | 101% | 81.5% | 96.8%
O=C(/C=C/c1ccc(F)cc1)c1ccc(O)cc1 | 115% | 104% | 91.9% | 91.9% | 106% | 102% | 87% | 101% | 77.6% | 92.5% | 24.4% | 23.9% | 98.4% | 103% | 106% | 110% | 114% | 83.6% | 107% | 106%
CCOP(=O)(OCC)OC[C@]12CCC(C)(C)C=C1[C@H]1CC[C@@H]3[C@@]4(C)CC[C@H](OP(=O)(OCC)OCC)C(C)(C)[C@@H]4CC[C@@]3(C)[C@]1(C)CC2 | -60.9% (active) | -10.3% (active) | -70.6% (active) | -61% (active) | -18% (active) | -8.2% (active) | -63% (active) | -8.86% (active) | -23.2% (active) | -20.4% (active) | -27.4% (active) | -43% (active) | -27.3% (active) | -26.8% (active) | -1.21% (active) | -2.62% (active) | -20% (active) | -85.5% (active) | -13.5% (active) | 0.702% (active)
O=C(CN1CCN(c2cc(=O)n(-c3ccccc3)c3ccccc23)CC1)Nc1cccc(C(F)(F)F)c1 | 92% | 42.9% | 75.9% | 33% | 74.4% | 58.5% | 56.9% | 52.9% | 53.4% | 34.8% | 67.3% | 47% | 70.6% | 91.8% | 19.9% | 77.3% | 60.7% | 69.8% | 76.3% | 64.7%
Nc1cc(F)ccc1NC(=O)c1ccc(NC(=O)C/C=C/c2cccnc2)cc1 | 41.3% | 73% | 29.5% | 52.6% | 52.9% | 55.9% | 66.4% | 43.2% | 24.6% | 40.7% | 29.3% | 6.2% (active) | 29.9% | 37.2% | 48% | 54.5% | 27.9% | 45.1% | 49% | 51%
N/C(=N\C(N)=N\c1nc2ccccc2s1)c1ccc(C(F)(F)F)cc1 | 108% | 54.8% | 36.5% | -19.1% (active) | 102% | 27.8% | 80.2% | 70.9% | 54.7% | 68.6% | 9.02% (active) | 46.5% | 55.8% | 105% | 94.6% | 124% | 80.5% | 91.2% | 86.9% | 30.4%
Cc1ccc(-n2c(/C=C3\C(=O)Nc4ccccc43)ccc2CO)cc1 | 81% | 79.8% | 88.2% | 65% | 118% | 76.5% | 55.9% | 47% | 54.9% | 43.8% | 46.6% | 69.4% | 94.3% | 104% | 90.1% | 86.8% | 75% | 65.4% | 87.3% | 55.7%
Cc1ccc(CSc2nc(-c3ccc(Cl)cc3)c(C#N)c(N3CCNCC3)n2)cc1 | 115% | 82.2% | 77.8% | 64.2% | 99.7% | 82.3% | 64.9% | 17.6% | 65.6% | 55.5% | -10.6% (active) | 69.4% | 92% | 99.7% | 89.3% | 117% | 66.8% | 82.9% | 80.1% | 94.5%
CCO/C=N/C1=C(C#N)C(c2ccc(Cl)cc2)c2sc3c(C)cccc3c2O1 (stereo not given) | 42.6% | 45.9% | 26.2% | 30.3% | 62.2% | 31.8% | 39.5% | -5.08% (active) | 16.2% | 18.8% | 12.2% | 7.03% (active) | 28% | 27.9% | 64.3% | 59.4% | 26.6% | -30.6% (active) | 18.9% | 11.7%
